This is a sample that favours compounds with a hit; in the whole collection about 2.3% have one here.
M1 PAM = human M1 muscarinic receptor positive allosteric modulators, primary screen, CHO-K1 cells, Fluo-8 calcium fluorescence, 1536-well; Muscarinic acetylcholine receptor M1 (Homo sapiens), P11229; CHO-K1 hM1, ACh EC20; 0% = ACh EC20, 100% = maximal ACh; activation, % at 3 µM; 360,000 tested, 0.088% active; AID 588819, 2011; in the data active = activation above about 19%, passing the limit was not always enough
Target sequence (P11229 whole entry, looked up): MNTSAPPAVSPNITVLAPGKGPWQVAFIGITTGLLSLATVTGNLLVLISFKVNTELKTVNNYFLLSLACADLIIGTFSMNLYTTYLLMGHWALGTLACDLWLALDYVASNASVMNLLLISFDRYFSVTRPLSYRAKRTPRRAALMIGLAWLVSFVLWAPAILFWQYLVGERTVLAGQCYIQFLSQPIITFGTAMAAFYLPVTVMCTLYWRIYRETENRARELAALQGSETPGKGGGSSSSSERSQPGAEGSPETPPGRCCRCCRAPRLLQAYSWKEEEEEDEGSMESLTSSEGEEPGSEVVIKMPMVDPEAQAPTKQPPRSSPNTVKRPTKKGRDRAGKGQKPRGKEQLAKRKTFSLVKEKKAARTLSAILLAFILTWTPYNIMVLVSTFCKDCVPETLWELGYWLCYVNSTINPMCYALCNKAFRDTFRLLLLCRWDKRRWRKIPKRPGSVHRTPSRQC
CHRM1 antagonist = human M1 muscarinic receptor antagonists, primary screen, CHO-K1 cells, Fluo-8 calcium fluorescence, 1536-well; inhibition, % at 3 µM; CHO-K1 hM1, ACh EC80 antagonist; Muscarinic acetylcholine receptor M1 (Homo sapiens), P11229; 360,000 tested, 1.3% active;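 active = percent inhibition above its own plate's cutoff, namely the mean of that plate's compound wells plus 3 SD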;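 note: peak over basal fluorescence ratio during 140 s after agonist addition; 0% = ACh EC80 plus DMSO and 100% = DMSO alone without agonist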
M1 PAM parental = nonselective calcium activators in parental CHO-K1 cells, primary screen, counter-screen for M1 PAM project, cell-based, Fluo-8 calcium fluorescence, full deck, 1536-well | ATP EC20; 0% at ATP EC20, 100% at ATP max | activation, % at 3 µM | 360,000 tested, 0.02% active;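 active = activation above the run cutoff, the mean activation of all test compounds plus 3 SD, cut at about 40% in these data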;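 note: peak over basal fluorescence ratio in a 140 s read after ATP addition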
CHRM1 agonist = human M1 muscarinic receptor agonists, primary screen, Fluo-8 calcium fluorescence, CHO-K1 cells, HTS. Muscarinic acetylcholine receptor M1 (Homo sapiens), P11229. CHO-K1 hM1, agonist mode; 0% DMSO, 100% acetylcholine EC100. activation, % at 3 µM. 360,000 tested, 0.33% active;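 active = activation above the run's mean compound activation plus 3 SD, cut at about 16% in these data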;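 note: peak over basal fluorescence ratio within a 140 s kinetic read after compound addition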
CHO-K1 Ca antag = M1 antagonist counterscreen hit in parental CHO-K1 cells. AID 602250. 360,000 tested, 0.6% active. ATP-induced calcium, Fluo-8 fluorescence. inhibition, % at 3 µM;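 active = inhibition above a per-plate cutoff, the plate's mean sample inhibition plus 3 SD, cut at about 24% in these data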;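 note: 0% = DMSO plus EC80 ATP and 100% = DMSO alone without ATP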
M1 ag parental = counter-screen for M1 agonists: effect in parental CHO-K1 cells; 360,000 tested, 0.48% active; Fluo-8 calcium fluorescence; scaled to maximal ATP response, vehicle zero; AID 602248, 2012; activation, % at 3 µM; in the data active = activation above about 15%;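 note: untransfected CHO-K1 host cells lacking M1 receptor as counterscreen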
* = called active by the depositor; . = not tested or not shown.

SMILES | M1 PAM | CHRM1 antagonist | M1 PAM parental | CHRM1 agonist | CHO-K1 Ca antag | M1 ag parental
Cc1cccc(CSC(=N)N)c1 | 4 | 4 | 15 | -8 | -1 | 0
S=C(NCC1CCCO1)Nc1cc(Cl)c(Cl)cc1Cl (stereo not drawn) | -2 | 2 | 2 | -3 | -17 | 2
FC(F)Sc1ccc(-n2c(-c3ccc(Cl)cc3)c[n+]3c2CCC3)cc1 | -21 | 61* | -5 | -6 | 0 | 0
COc1ccc(NC(=O)c2cccnc2SC)cc1S(=O)(=O)N1CCCCC1 | 7 | -4 | 19 | -8 | 0 | 1
CCOC(=O)N1CCC(N(CCN(C)C)C(=S)Nc2ccc(F)c(Cl)c2)CC1 | -1 | 2 | -12 | -10 | 27* | 0
CC(CCCN(C)C)C(Cc1ccccc1)c1ccccc1 (stereo not drawn) | -24 | 80* | 24 | -7 | -12 | 5
COc1ccc(CC(=O)OCC(=O)NC2CCCCC2)cc1OC | -7 | 2 | 11 | -3 | -9 | 1
COCCNC(=O)c1ccc2c(=O)n(CCCN3CCCC3=O)c(=S)[nH]c2c1 | 10 | -9 | 14 | -2 | -13 | 1
Cc1c(C)c2ccc(OCC(=O)N[C@@H](Cc3c[nH]c4ccccc34)C(=O)O)cc2oc1=O | 2 | -7 | -16 | -2 | 29* | 0
CSc1ccccc1NC(=O)c1ccccc1 | 8 | -11 | 10 | -4 | 0 | 16*
Cc1cccc(NC(=O)CN2C(=O)S/C(=C\c3cc(C)n(C)c3C)C2=O)c1 | -7 | 12 | 21 | -1 | -8 | 4
CN(/N=C/c1ccc(-c2ccc([N+](=O)[O-])cc2)o1)c1ccccc1 | 2 | 4 | -13 | 16 | 30* | 17*
Cc1cc(N2CCCCC2)nc(N2CCCCC2)n1 | -14 | 15 | 23 | 28* | -5 | 2
Cc1cc(S(=O)(=O)N2CCN(c3ccccc3F)CC2)ccc1-n1cnnn1 | -1 | -1 | 8 | -3 | 1 | 18*
COc1ccc(/C=C/CN2CCCC(CO)(Cc3cccc(Cl)c3)C2)cc1 (stereo not drawn) | -7 | 19 | 9 | 2 | -4 | 28*
Cn1ncc(Oc2ccc([N+](=O)[O-])cc2)c(Cl)c1=O | 6 | -2 | 3 | -3 | 7 | 15*
Cc1nn(C)cc1S(=O)(=O)Nc1ccc(C(F)(F)F)cc1 | 0 | 10 | -18 | -1 | 17 | 2
CC(C)c1cc(N2CCC(=O)NC2=O)cc(C(=O)O)c1O | 4 | -2 | 4 | -6 | 14 | 18*
Cc1ccc(-c2csc(N/N=C/c3ccco3)n2)cc1 | 0 | -1 | 21 | -4 | -11 | 0
Cc1c(NS(=O)(=O)c2cccc(C(=O)N3CCC(C(N)=O)CC3)c2)c(=O)n(-c2ccccc2)n1C | 31* | -35 | 17 | 4 | -15 | 2
Cc1sc2ncnc(Nc3ccccc3)c2c1C | -2 | -4 | -1 | -7 | -1 | -1
CN(C)CCCNC(=O)N1c2ccccc2C=Cc2ccccc21 | -29 | 97* | 10 | -9 | -10 | 1
O=C(C1COc2ccccc2O1)N1CCN(c2ccc(C(F)(F)F)cn2)CC1 (stereo not drawn) | 4 | -3 | 12 | -2 | 5 | 24*
CCCCNC(=O)c1ccc2nc(CC)c(N(CC)CCN(C)C)n2c1 | 7 | -13 | 2 | -4 | 8 | 0
CCCCCCC1CC(CCc2nc(=S)[nH][nH]2)C(=O)O1 (stereo not drawn) | 5 | -2 | 4 | -7 | -6 | 0
SMILES | M1 PAM | CHRM1 antagonist | M1 PAM parental | CHRM1 agonist | CHO-K1 Ca antag | M1 ag parental
CCCCn1nnnc1C(c1ccnc2ccccc12)N1CCN(C/C=C/c2ccccc2)CC1 (stereo not drawn) | -27 | 80* | -5 | -6 | -9 | 0
CC(Oc1cccc(Cl)c1)C(=O)Nc1ccc(S(=O)(=O)NC2=NCCCCC2)cc1 (stereo not drawn) | 7 | -8 | 3 | 12 | -8 | 12
NCC/C=C1/c2ccccc2CSc2ccccc21 | -22 | 69* | 4 | -6 | -4 | 1
CCC(C(=O)Nc1ccc2c(c1)OCCO2)n1c(=O)[nH]c2ccccc2c1=O (stereo not drawn) | 2 | -3 | -3 | -1 | -14 | 0
Cc1ccc(NC(=O)CN(C)C(=O)COc2cccc3cccnc23)cc1 | -1 | -3 | 18 | -4 | -15 | 0
CCc1nc2ccc(C(=O)NCCCn3ccnc3)cn2c1N(CC)C(=O)NCCc1ccccc1 | 5 | -11 | 6 | -4 | -2 | 0
COc1ccc(C(C(=O)NCc2ccccc2)N(Cc2ccco2)C(=O)c2snc(C(N)=O)c2N)cc1OC (stereo not drawn) | -9 | 16 | 3 | 0 | 14 | 8
CCC(C)(C#CCN1CCCCC1)OCCC#N (stereo not drawn) | -26 | 69* | 11 | -12 | -2 | 0
N#C/C(=N\Nc1cccc(Cl)c1)C(=O)c1ccccc1 | -3 | 15 | -3 | 5 | 29* | 5
O=C1NC[C@@H](CCCCN2CCN(CCc3ccc(O)cc3)C(=O)C2=O)N(CCc2ccc(O)cc2)C1=O | . | . | -4 | . | -6 | 0
CC(C)NC(=O)c1ccc(CN2CCc3ccccc3C2)cc1 | -27 | 45* | 4 | -9 | 5 | 0
CCOC(=O)Cc1csc(NC(=O)c2csc(C)c2)n1 | 3 | -5 | 8 | 0 | -1 | 8
CCc1nn(CC(=O)NCCCN2CCc3ccccc3C2)c(=O)c2cc3sccc3n12 | -33 | 44* | 14 | -14 | -10 | 0
COc1cccc(-n2cnnc2SC(C)C(=O)NC2CCCC2)c1 (stereo not drawn) | 3 | 0 | -4 | -1 | -3 | 0
CCN=C1SC(C(=O)Nc2cccc(C)c2)CC(=O)N1CC (stereo not drawn) | -10 | 33* | 5 | 3 | 15 | 4
CN(C)/C=C1\C=C2C(=O)c3ccccc3N2C1=O | -17 | 34 | -19 | 141* | 41* | 165*
COc1cccc(/C=N/NC(=O)Cn2cnc3c2c(=O)n(C)c(=O)n3C)c1 | 17 | -18 | 11 | -2 | -10 | 0
CC(=C/c1ccccc1)/C=N/n1c(-c2ccncc2)n[nH]c1=S | 5 | -1 | 0 | 30* | -4 | 0

Bioassay records from PubChem BioAssay.
